High-throughput results (PubChem BioAssay)
The list is not random: actives were taken first. Their share in the collection is about 21%.
ClpP mod: qHTS Assay for Activators of ClpP. ATP-dependent Clp protease proteolytic subunit (Bacillus subtilis (strain 168)), P80244. purified B. subtilis ClpP, FRET peptide cleavage, 20 min. Potency, µM (top dose mostly 57.5 µM). 340,000 tested, 1.9% active. AID 651965, 2013; active means well fitted falling curve with a large enough effect; inconclusive means small, poorly fitted or top-dose-only effect; inactive means no such curve, though single readings can be large or run the other way; further: the source files actives as falling curves though it sought activators and does not explain the sign; nearly all actives have a fitted effect of over 65% in size
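FRET quenching reversal measured ClpP activation: 10 microg/mL B. subtilis ClpP at pH 8 with the FRET-FV decapeptide, read at 430 nm after 320 nm excitation. The 20-min minus 0-min signal was scaled between DMSO/no-enzyme wells and ADEP (5.8 microM final).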
DRD3 antagonist: blocks the human D3 dopamine receptor | P35462 | D3R cells, DiscoveRx beta-arrestin luminescence, antagonist mode; stronger effect = lower value | max response, negative = inhibition, % | 360,000 tested, 2.5% active | AID 652054; in the data active means max response below about -50%; inconclusive means no clear call, values can overlap the other calls
Target sequence (P35462 whole entry, looked up): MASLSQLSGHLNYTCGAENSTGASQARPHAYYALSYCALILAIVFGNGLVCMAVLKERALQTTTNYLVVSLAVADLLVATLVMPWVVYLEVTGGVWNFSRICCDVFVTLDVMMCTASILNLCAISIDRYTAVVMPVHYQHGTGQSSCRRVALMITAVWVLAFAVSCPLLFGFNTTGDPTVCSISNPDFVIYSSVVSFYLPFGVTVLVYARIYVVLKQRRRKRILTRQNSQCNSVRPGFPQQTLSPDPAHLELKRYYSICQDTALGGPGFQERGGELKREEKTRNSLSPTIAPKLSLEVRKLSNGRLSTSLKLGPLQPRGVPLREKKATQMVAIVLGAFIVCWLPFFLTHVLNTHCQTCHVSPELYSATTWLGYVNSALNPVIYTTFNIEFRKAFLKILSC
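Cells expressing the human receptor were seeded at 1500 cells/well, incubated overnight at 37 degrees C in 5% CO2, then exposed to library compounds with dopamine controls for 90 minutes at 37 degrees C before luminescent detection.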
DT40 TDP1 no CPT: qHTS for Inhibitors of human tyrosyl-DNA phosphodiesterase 1 (TDP1): qHTS in cells in absence of CPT. Potency, µM (titrated, usually from 46.2 µM), usual class: inhibitors. 420,000 tested, 15% active. DT40 Tdp1-/- hTDP1 cells, no CPT, ATP luminescence, 48 h. AID 686978, 2013; further: nearly all actives have a fitted effect of over 55% in size
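Readout: luminescence from CellTiter-Glo after 30 min in the dark at RT. Cells: DT40 Tdp1-/- with stable hTDP1, 400/well. Exposure: compounds alone, ≥48 hr, 37 °C.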
IL1B secr inh: inhibitors of inflammasome signaling (IL-1 beta secretion); THP-1 LPS/ATP IL-1B secretion, AlphaLISA, 16 h; stronger effect = lower value; 360,000 tested, 4.7% active; activity change, % at 57.5 µM; in the data active means activity change below about -50%; inconclusive means mostly about -30% to -49%
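Secreted IL-1B measured by AlphaLISA bead assay after 16 h compound exposure of THP-1 cells; compounds (final up to 57.5 uM) added 1 h before LPS (250 ng/mL) and ATP (1.25 mM) stimulation; lower signal means less secretion.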
TDP1 cell CPT: growth inhibition of DT40 Tdp1-/-;hTDP1 cells with camptothecin (screen for TDP1 inhibitors). chicken DT40 Tdp1-/-;hTDP1 cells + 20 nM CPT, ATP luminescence, 48 h. 420,000 tested, 12% active. Potency, µM (top dose mostly 46.2 µM), usual class: inhibitors; further: nearly all actives have a fitted effect of over 55% in size
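Chicken DT40 Tdp1-/- cells complemented with human TDP1, 400 cells/well, exposed to compounds plus 20 nM camptothecin for at least 48 h at 37 C; viability read as ATP content by CellTiter-Glo luminescence.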
D3 ag: activates the human D3 dopamine receptor; P35462; D3R DiscoveRx beta-arrestin cells, luminescence, 90 min; max activation, %; 410,000 tested, 0.58% active; in the data active means max activation above about 30%
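Agonist-mode cell screen: cells plated at 1500/well and incubated overnight at 37 °C, then exposed to library compounds for 90 min at 37 °C. Detection reagent was added for 30–60 min at room temperature, and luminescence was read.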
Hits are given with their value. Unless noted, the call rests on the fitted dose curve; in most records, active means well fitted inhibition curve with a large enough effect; inconclusive means small, poorly fitted or top-dose-only effect; inactive means flat fitted curve, though single readings scatter.

What do the screens show for `Cc1ccccc1S(=O)(=O)N1CCN(c2ccc3c(c2)C2CC3CCN2C(=O)OCc2ccccc2)CC1` (stereo not drawn)?
ClpP mod: inactive; DRD3 antagonist: inactive; DT40 TDP1 no CPT: 16.4µM; IL1B secr inh: inactive; TDP1 cell CPT: inconclusive; D3 ag: inactive

Results for COc1ccc(CCC2CCNCC2)cc1 ?
ClpP mod: inactive; DRD3 antagonist: inactive; DT40 TDP1 no CPT: 18.4µM; IL1B secr inh: inactive; TDP1 cell CPT: inconclusive; D3 ag: inactive

Results for CCC(C)NC(=O)CSc1nc2n[nH]c(C)c2c(=N)n1-c1ccc(OC)cc1 (stereo not drawn) ?
ClpP mod: inactive; DRD3 antagonist: inactive; DT40 TDP1 no CPT: 18µM; IL1B secr inh: inactive; TDP1 cell CPT: 16µM; D3 ag: inactive

Results for CC(=O)c1cccc(NC(=O)c2ccoc2C)c1 ?
DRD3 antagonist: inactive; DT40 TDP1 no CPT: inactive; IL1B secr inh: inactive; TDP1 cell CPT: inactive; D3 ag: inactive

Results for COc1ccc(-c2cc(C(=O)Nc3ccc(S(N)(=O)=O)cc3)c3ccccc3n2)cc1OC ?
ClpP mod: inactive; DRD3 antagonist: inactive; DT40 TDP1 no CPT: inconclusive; IL1B secr inh: inactive; TDP1 cell CPT: inactive; D3 ag: inactive

Results for O=C(/C=C/c1ccccc1[N+](=O)[O-])c1ccc(F)cc1 ?
ClpP mod: inactive; DRD3 antagonist: inconclusive; DT40 TDP1 no CPT: 18.4µM; IL1B secr inh: inconclusive; TDP1 cell CPT: 13µM; D3 ag: inactive

How did O=C(Nc1ccc2nc[nH]c2c1)c1ccco1 do in these assays?
ClpP mod: inactive; DRD3 antagonist: inactive; DT40 TDP1 no CPT: inactive; IL1B secr inh: inactive; TDP1 cell CPT: inactive; D3 ag: inactive

Results for CCn1c2ccc(C)cc2c2nnc(SCCN3CCOCC3)nc21 ?
ClpP mod: inactive; DRD3 antagonist: inactive; DT40 TDP1 no CPT: 21µM; IL1B secr inh: -64; TDP1 cell CPT: inconclusive; D3 ag: inactive

What do the screens show for `N#Cc1nc(-c2ccc(F)cc2)oc1N1CCN(C(=O)c2ccco2)CC1`?
ClpP mod: 3.2µM; DRD3 antagonist: inactive; DT40 TDP1 no CPT: inactive; IL1B secr inh: inactive; TDP1 cell CPT: inactive; D3 ag: inactive

What do the screens show for `Cc1ccc(S(=O)(=O)NCC(=O)NCC(=O)OC(C(=O)NC(N)=O)C(C)C)cc1C` (stereo not drawn)?
ClpP mod: inactive; DRD3 antagonist: inactive; DT40 TDP1 no CPT: inactive; IL1B secr inh: inactive; TDP1 cell CPT: inactive; D3 ag: inactive

What do the screens show for `COc1cc(C(O)c2nc(-c3cccc(C(F)(F)F)c3)cs2)ccc1F` (stereo not drawn)?
ClpP mod: inactive; DRD3 antagonist: inactive; DT40 TDP1 no CPT: inconclusive; IL1B secr inh: inconclusive; TDP1 cell CPT: 16.4µM; D3 ag: inactive

Results for CCCCN1C(=O)C(CC(=O)NCCCCc2ccccc2)CC(C(=O)N2CCCCCC2)=C1C (stereo not drawn) ?
ClpP mod: inactive; DRD3 antagonist: -52; DT40 TDP1 no CPT: 18µM; IL1B secr inh: inactive; TDP1 cell CPT: 18µM; D3 ag: inactive

How did CC(=O)c1ccc2c(c1)N(Cc1ccc3ccccc3c1)C(=O)C(C)S2 (stereo not drawn) do in these assays?
ClpP mod: inactive; DRD3 antagonist: -74.8; DT40 TDP1 no CPT: 5.17µM; IL1B secr inh: inactive; TDP1 cell CPT: 5.8µM; D3 ag: inactive

What do the screens show for `CNC1C(O)[C@@H]2OC(O[C@@H]3C(O)C(O)C(N)C[C@H]3N)C(N)C[C@H]2O[C@H]1O[C@@H]1OC(CO)C(N)C(O)C1O` (stereo partly drawn)?
DT40 TDP1 no CPT: inactive; TDP1 cell CPT: inactive

How did CN1CCN(C(=O)/C(=C/c2cn(S(=O)(=O)N(C)C)c3ccccc23)NC(=O)c2ccccc2F)CC1 do in these assays?
ClpP mod: inactive; DRD3 antagonist: inactive; DT40 TDP1 no CPT: inconclusive; IL1B secr inh: inactive; TDP1 cell CPT: inactive; D3 ag: inactive

What do the screens show for `COCC(C)NC(=O)c1cnn2c(C(F)F)cc(-c3ccccc3)nc12` (stereo not drawn)?
ClpP mod: inactive; DT40 TDP1 no CPT: inconclusive; TDP1 cell CPT: inactive; D3 ag: inactive

Results for COc1ccc(-c2cc3nc(-c4ccccc4)cc(N4CCN(C(C)=O)CC4)n3n2)cc1 ?
ClpP mod: inactive; DRD3 antagonist: inactive; DT40 TDP1 no CPT: 2.6µM; IL1B secr inh: inactive; TDP1 cell CPT: inactive; D3 ag: inactive
